Experimental findings from PMC12136788 are described below.

Positions count from the first letter of the chain named. Over roughly 5,800 sequences, “enrichment r” has its median near 0.68; the highest 2% begin near 11. Many of the other results were omitted from the sample, so the highest values are more common in it than they were.

T1: UNK ZnF1-6 (called full-length) (human, UniProt Q9C0B0 30-357)
T1 sequence: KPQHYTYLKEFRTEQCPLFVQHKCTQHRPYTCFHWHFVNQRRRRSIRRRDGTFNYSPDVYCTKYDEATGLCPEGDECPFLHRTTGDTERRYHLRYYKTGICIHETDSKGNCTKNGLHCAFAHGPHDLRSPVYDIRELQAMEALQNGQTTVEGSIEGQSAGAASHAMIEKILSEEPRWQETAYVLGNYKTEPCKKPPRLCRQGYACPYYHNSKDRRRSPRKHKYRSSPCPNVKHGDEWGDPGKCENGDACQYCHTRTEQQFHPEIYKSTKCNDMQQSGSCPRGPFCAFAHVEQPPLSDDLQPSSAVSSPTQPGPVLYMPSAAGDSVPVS

B1: chr16:2708819:2708933:+|3pUTR|ENSG00000167977|unk|total|mutant (ssRNA)
RNA: GGGAGUUCUACAGUCCGACGAUCCUCUCUGGGGAGCUGCUGGCCGCUCCGCGUUGUUUGAUUUUUGACCUUGACACCGCCGACCGGCUUGUGGUUUUUUUAAUUUAAAGAUAUUAAGACUUAAUUCACUAAAAUUUAUUCUAACAACAGAGGAUUGAGCAUCA
B2: chr2:96185838:96185916:-|3pUTR|ENSG00000084090|msi1_unk|FALSE|overlapping (ssRNA)
RNA: GGGAGUUCUACAGUCCGACGAUCUGGGAGACUAAUCCUUUUAGAUAGUAGCUUUUUGAUGCUCAAAACAUCACAUUUAAAUUUAGUUUAAAAAUUUUUUAACUUUUGUGUCAAAUAGGAGUUGAGGAAUUGAGCAGGAUUCUACAACAGAGGAUUGAGCAUCA
B3: chr16:2708819:2708933:+|3pUTR|ENSG00000167977|unk|FALSE|unique (ssRNA)
RNA: B1 RNA with C48U, C49A, C76U, C77A, C79U, C80A, C83U, C84A
B4: chr5:6669452:6669553:+|3pUTR|ENSG00000145545|unk|FALSE|unique (ssRNA)
RNA: GGGAGUUCUACAGUCCGACGAUCCAUCUCAUCUGGAGUUUUUAAAUGCCAUUUGUUUCAGUUGUCUUUAACAACAUAAUAAAUAGACUUUGCCAUUUAACAAGGUAGCUCAAAUUCUUUUACUAAUUGUUACAUCGAAACAUUCAACAGAGGAUUGAGCAUCA
B5: ENSG00000168615:stop:overlap|stop_codon|ENSG00000168615|stop_codon|NA|stop_codon (ssRNA)
RNA: GGGAGUUCUACAGUCCGACGAUCCUGGCCAGAAUACCCAAAAUAAUUGGCAGAUGUCAAAUUUGGCUUUCUGUGUUUAUUACUAGAGCAUAAACAUUUCUAGUUUUGUUUGAGUGUUUUACAGUCCUUUUUGGCAGUUAGGUACAACAGAGGAUUGAGCAUCA
B6: chr2:216672738:216672882:-|3pUTR|ENSG00000115461|msi1|FALSE|unique (ssRNA)
RNA: GGGAGUUCUACAGUCCGACGAUCUUCUCUUAGGCUUUUGUUUCUAUUUCAAACAUACUUUCUUGGUUUUCUAAUGGAGUAUAUAGUUUAGUCAUUUCACAGACUCUGGCCUCCUCUCCUGAAAUCCUUUUGGAUGGGGAAAGGCAACAGAGGAUUGAGCAUCA
B7: chr10:98383567:98383797:-|three_prime_utr|ENSG00000119943|control|control|control (ssRNA)
RNA: GGGAGUUCUACAGUCCGACGAUCCCACCCCUGAAUUCCAAGUGCUCCAUUGGAUCAGCUUCCCAGGAAGUUCAGCUUCGGGUUAGUACAUAAGGCCACCACAAUGCUCAAGAAAUUAUUUUAGAAAAAACGUACGAGUUACAUCAACAGAGGAUUGAGCAUCA
B8: chr12:103777333:103777434:-|3pUTR|ENSG00000111696|msi1|total|mutant (ssRNA)
RNA: GGGAGUUCUACAGUCCGACGAUCUCCUGAACAUUUACGGGCUAUGCAUUGGGAACUGCAGGGGCACAGUGAUGGGCAAAGAUCCGCUGCUUCCAGAAGGCUGAUUUCGUGGGCUCCACAAUGGUAAAACGCUGCUGUGAGUGGCAACAGAGGAUUGAGCAUCA
B9: chr7:152122106:152122213:+|3pUTR|ENSG00000178234|unk|total|mutant (ssRNA)
RNA: GGGAGUUCUACAGUCCGACGAUCAGUGGUUUUUAUCUGAUCAGGAACUUGUCAUGAUUUCCUUUCUCCGACUUCACCGGAGACCGUGCUUUAAAAAAAAAAAAAACUUCUAUUAUUUGUUCCGUAUGUUGUAAGCCGAUCAUUCAACAGAGGAUUGAGCAUCA
B10: chr5:160402147:160402258:-|3pUTR|ENSG00000164609|unk|FALSE|unique (ssRNA)
RNA: GGGAGUUCUACAGUCCGACGAUCAUGGUUUACAUUACCGUUUGUUUUCAUUGUGAUUGCCCCUAUGUAACAAUCAUGAAUAUUAGAUUUUUUAAAUUGUAGAAUAUCCUAAUAUUUAUAGCCAGCAGCUGUUACUUUGUUUGUCAACAGAGGAUUGAGCAUCA
B11: chr14:100278170:100278208:+|3pUTR|ENSG00000100811|msi1_unk|FALSE|overlapping (ssRNA)
RNA: GGGAGUUCUACAGUCCGACGAUCGCUAUCUUAAUUUUGGUUGUAUUCUUUGAUGUUAACACAUUUUGUAUAAUUGUAUCGUAUAGCUGUAUUGAAUCAUGUAGUAUCAAAUAUUAGAUGUGAUUUAAUAGUGUUAAUCAAUUUCAACAGAGGAUUGAGCAUCA
B12: chr10:121957106:121957207:-|3pUTR|ENSG00000107672|msi1|FALSE|bound_elsewhere (ssRNA)
RNA: GGGAGUUCUACAGUCCGACGAUCUGUAUCGUACAUAUUGUAUGAUUCAACAUUUUUAAAGGCAGAUUGUUUUUAGUAAAAUGUAGCUUUUGAUAGUUAAUAAAUUUGUCAUGGUUGUCUUUGAUUAAAGGAAACUCACCGCCACAACAGAGGAUUGAGCAUCA
B13: chr21:14371318:14371404:-|3pUTR|ENSG00000155304|msi1_unk|total|mutant (ssRNA)
RNA: GGGAGUUCUACAGUCCGACGAUCUAUGAAUAACAAUCUGAAGUCUUUUCAUAAAAAAAAUUAAUAAACUUCCGUUGUACAUUCCGCCAGUGUUAUUUGAAGUAUGUAACUUUUAAAAUAUUAAGUGUCUUGUAUGAUCCGAAUCAACAGAGGAUUGAGCAUCA
B14: chr7:152122106:152122213:+|3pUTR|ENSG00000178234|unk|FALSE|unique (ssRNA)
RNA: B9 RNA with C67U, C68A, C76U, C77A, C83U, C84A, C121U, C122A, C135U, C136A
B15: chr17:61865808:61865921:-|3pUTR|ENSG00000108506|unk|FALSE|unique (ssRNA)
RNA: GGGAGUUCUACAGUCCGACGAUCUUCUAUGAGAAUGAGUUUGUAGCUGUUUCAAAUCAUGAAGUGCAUAGUAUCACAUGUGAUAGAAUAUUUAUAACUUUUUAUUAGAUGCUUAAUGUUCAAUUAAGUAAUUUUGAUGUGAAACAACAGAGGAUUGAGCAUCA
B16: chr4:56502255:56502306:+|3pUTR|ENSG00000174780|msi1_unk|FALSE|overlapping (ssRNA)
RNA: GGGAGUUCUACAGUCCGACGAUCAUUUCAGCUGGAGUCUGAAGAUACUUGUUUCUGUUCAAGUCCCACUUUAAAUUAUGUCUUAGGAGACUGAAAGUGGAAUCUUCUGAGCAUUCCUAAAUAUCUGCUUAGAAAUAUCAUGUGCAACAGAGGAUUGAGCAUCA

For the experiment, the target named is T1, UNK ZnF1-6 (called full-length). The experiment is described as follows: nsRBNS (natural sequence RNA bind-n-seq); RBNS binding buffer (assumed for nsRBNS): 25 mM Tris pH 7.5, 150 mM KCl, 3 mM MgCl2, 0.01% Triton X-100, 500 ug/ml BSA, 20 U/ml SUPERase-In, 4 C; UNK is unkempt and MSI1 is Musashi-1; names of the RNAs are library labels; protein concentration not given here; high values mean tight binding.
B1 gave a binding signal of 2.05 enrichment R.

B2 had a binding signal of 27.5 enrichment R.

In turn, B3 registered a binding signal of 14.8 enrichment R.

The molecule B4 gave a binding signal of 0.535 enrichment R.

B5 gave a binding signal of 0.532 enrichment R.

Molecule B6 displayed a binding signal of 5.21 enrichment R.

In turn, B7 showed a binding signal of 2.25 enrichment R.

B8 yielded a binding signal of 0.856 enrichment R.

Molecule B9 showed a binding signal of 0.949 enrichment R.

B10: the binding signal came out at 5.04 enrichment R.

B11: the binding signal came out at 14.1 enrichment R.

For the molecule B12, the binding signal came out at 13.5 enrichment R.

In turn, B13 showed a binding signal of 0.702 enrichment R.

Molecule B14 gave a binding signal of 35 enrichment R.

B15 returned a binding signal of 2.51 enrichment R.

On to B16, for which the binding signal amounted to 0.869 enrichment R.
